Screening data deposited in PubChem by National Center for Advancing Translational Sciences (NCATS).
Rab9 promoter act: activates the Rab9 promoter. Huh7 Rab9 promoter-luciferase reporter, luminescence, 24 h. Potency, µM (highest dose often 9.22 µM), for the others: at the top dose activation, negative = inhibition, usual class: activators. AID 485297. actives 2.8% (n = 320,000); also: % of control where 0% means no effect; nearly all actives have a fitted effect of over 60% in size
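Measured in stably transfected Huh7 cells bearing a Rab9 promoter–luciferase construct: 24 h compound treatment at 37 °C, followed by luminescence detection.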
SMN2 splice up: enhancers of SMN2 splice variant expression; HEK293 SMN2-luciferase splicing reporter, luminescence, 30-36 h; Potency, µM (series often up to 46.1 µM), for inactives: at the top dose activity change, positive = activation, usual class: activators; actives 2.8% (n = 210,000); also: % of control where 0% means no effect; nearly all actives have a fitted effect of over 55% in size
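HEK293 cells carry an SMN2 […]–luciferase reporter in which exon 7 inclusion puts luciferase in frame. Cells were plated 10-12 h before compound addition, then incubated 30-36 h at 37C. ONE-Glo luminescence was read; sodium butyrate at 4.5 mM final served as control.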
ELG1 genotoxic: induces genotoxicity in HEK293T cells with luciferase-tagged ELG1 | Potency, µM (doses to about 46 µM), without a hit: at the highest dose activity change, positive = activation, most hits filed as activators | actives 1.3% (n = 330,000) | HEK293T ELG1-luciferase reporter, luminescence, 16 h; also: % of control where 0% means no effect; nearly all actives have a fitted effect of over 60% in size
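ELG1-luciferase HEK293T cells, 2,000/well; compound pinned in; 16 hr, 37 °C, 5% CO2; ONE-Glo, 30 min RT; luminescence on CCD imager.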
Luc counter: blocks Kinase-Glo luciferase, a counter-screen artifact; Potency, µM (doses to about 38.3 µM), inactives show at the top dose activity change, negative = inhibition, hits mostly inhibitors; Q27757; Kinase-Glo luciferase, ATP luminescence, 8 min; actives 0.28% (n = 200,000); also: % is scaled to controls: 0 for no effect and ±100 for the full control effect; nearly all actives have a fitted effect of over 60% in size
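Recombinant Kinase-Glo luciferase, 10 uM ATP (linear range), luciferin; imidazole pH 7.2 / KCl / MgCl2 / Tween / BSA buffer; 8 min RT; luminescence.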
NPC1 prom act: activates the NPC1 promoter | Huh7 NPC1 promoter luciferase reporter, 24 h | Potency, µM (doses to about 9.22 µM), for inactives: at the highest dose activation, actives largely listed as activators | actives 2.4% (n = 320,000) | AID 485313; also: % of control where 0% means no effect; nearly all actives have a fitted effect of over 60% in size
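Stable NPC1-promoter luciferase Huh7 line; cpd (DMSO) 24 h, 37 °C, 5% CO2; Amplite luciferase reagent 10 min RT; luminescence readout. qHTS format.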
FLuc modulator: inhibits or activates purified firefly luciferase, miR-21 counter-screen; purified FLuc, Km substrates, luminescence inhibition; actives 6.9% (n = 360,000); P08659; Potency, µM (doses to about 57.5 µM), inactives show at the top dose activity change, negative = inhibition, most hits filed as inhibitors;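 also: plate controls were vehicle for no effect and reference inhibitor for full effect; nearly all actives have a fitted effect of over 55% in size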
Target sequence (P08659 whole entry, looked up): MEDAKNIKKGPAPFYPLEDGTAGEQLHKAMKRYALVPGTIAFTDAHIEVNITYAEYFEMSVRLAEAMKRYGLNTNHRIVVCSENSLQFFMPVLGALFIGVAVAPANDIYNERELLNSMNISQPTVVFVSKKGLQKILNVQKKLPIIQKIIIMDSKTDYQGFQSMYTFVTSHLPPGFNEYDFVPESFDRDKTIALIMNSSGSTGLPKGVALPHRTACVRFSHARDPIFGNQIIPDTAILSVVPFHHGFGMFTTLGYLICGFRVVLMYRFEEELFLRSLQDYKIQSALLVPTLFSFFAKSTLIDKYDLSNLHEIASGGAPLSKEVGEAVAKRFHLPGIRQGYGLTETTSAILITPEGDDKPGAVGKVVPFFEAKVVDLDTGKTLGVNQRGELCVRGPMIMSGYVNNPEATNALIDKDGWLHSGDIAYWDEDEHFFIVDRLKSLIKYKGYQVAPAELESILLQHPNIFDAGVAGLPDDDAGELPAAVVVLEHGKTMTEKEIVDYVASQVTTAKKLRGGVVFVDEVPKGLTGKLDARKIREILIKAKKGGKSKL
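Purified P. pyralis luciferase, 10 nM final, with Km-level 10 uM D-luciferin and 10 uM ATP in 50 mM Tris acetate pH 7.5, 10 mM Mg acetate, 0.01% Tween-20, 0.05% BSA; 6-point qHTS titration about 60 µM downward; luminescence read.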
Starred values were filed as active, the others as inactive; ? = inconclusive; . = no result shown; [ ] = another dose, or the depositor's remark. Compounds with a hit are over-represented: about 7.5% of the library has one in this group of screens. Calls follow the shape of the dose curve; as a rule, active = well fitted curve in the direction sought with a large enough effect; inconclusive = small, poorly fitted or top-dose-only effect, or another doubt; inactive = no such curve, though single readings can be large; an effect the other way counts as inactive or inconclusive. Potency is read from the fitted curve at half-maximal effect.

SMILES | Rab9 promoter act | SMN2 splice up | ELG1 genotoxic | Luc counter | NPC1 prom act | FLuc modulator
COCCCNC(=O)/C(C#N)=C/c1ccc(F)cc1 | 1% | 13% | 0% | -1% | -4% | -14%
O=C(N/N=C/C(Cl)=C/c1ccccc1)c1ccco1 | 1.4µM* | . | ? | -2% | 2.2µM* | 5.4µM*
Clc1ncccc1-c1nnn(-c2ccccc2Br)n1 | 25% | . | ? | . | 23% | 17µM*
O=C(Nc1ccc2c(c1)OCCO2)c1ccccc1 | 0.79µM* | . | 3.7µM* | . | 0.45µM* | 3.4µM*
O=C1/C(=C/Nc2ccc3c(c2)OCO3)CCc2ccccc21 | 0.28µM* | -76% | ? | 2.8µM* | 0.89µM* | 0.12µM*
O=C(N/N=C/c1cccc(O)c1)c1csc2ccccc12 | -5% | 0% | 16% | -4% | 16% | 21µM*
CN(C(=O)c1cc(-c2ccc3c(c2)OCO3)on1)c1ccccc1 | 2.5µM* | . | 18µM* | . | 2.5µM* | 15µM*
Cc1nc2ccc3nc(NC(=O)c4ccc5c(c4)OCCO5)sc3c2s1 | 19% | -2% | 3% | -2% | 13% | ?
O=C(Cc1ccc(NC(=O)N2CCSc3ncccc32)cc1)NCc1ccccc1 | . | . | . | . | . | -12%
Clc1ccc(-c2cc(CSc3ccccc3)on2)cc1 | 3.2µM* | 13µM* | ? | -3% | 4.5µM* | 2.4µM*
O=c1cc(-c2ccccc2)[nH]n1-c1ccc([N+](=O)[O-])cc1 | ? | -9% | -2% | -6% | 20% | 15µM*
Cc1cccc(NC(=O)c2sc3nc(N4CCOCC4)c4c(c3c2N)CC(C)(C)OC4)c1 | . | 8% | . | . | . | -1%
COC(=O)c1ccc(NC(=O)c2cc(-c3ccncc3)nc3ccccc23)cc1 | -1% | . | -2% | . | 0% | -6%
O=C(NNC(=O)c1cc(-c2ccncc2)nc2ccccc12)Nc1ccc(F)cc1 | 12% | . | -10% | . | 7% | ?
COc1ccccc1-c1nnc(Nc2nc3c(OC)cccc3s2)o1 | 3% | -13% | 14% | -8% | -5% | 2.7µM*
Oc1ccc2ccccc2c1/C=N/Nc1ccccc1 | 0% | ? | ? | 0% | 0% | 6µM*
O=S(=O)(NCCc1nnc2ccc(SCc3cccc(Cl)c3)nn12)c1ccccc1 | . | . | . | . | . | 0%
COc1ccc(-c2cn3nc(N4CCCC(C(=O)NCc5ccc(Cl)cc5)C4)sc3n2)cc1 (stereo not given) | . | . | . | . | . | 12µM*
Cc1cc(C)cc(NC(=O)CSc2oc(-c3cccs3)nc2S(=O)(=O)c2ccc(Br)cc2)c1 | . | -25% | . | . | . | 0%
CC(C)Cc1cc(C(=O)Nc2ccc(Br)cc2)no1 | ? | . | ? | . | ? | 2.7µM*
Cc1ccc(S(=O)(=O)N(CC(=O)Nc2ccc3c(c2)OCO3)c2ccc(C)c(Cl)c2)cc1 | . | -2% | . | . | . | -9%
C=CCn1c(N/N=C/c2ccc(O)cc2)nc2ccccc2c1=O | 30% | -1% | ? | -16% | -2% | 2.4µM*
O=C1NC(c2cccs2)Nc2sc3c(c21)CCCC3 (stereo not given) | 3.5µM* | ? | 8% | -8% | 2.8µM* | 6.7µM*
Cc1ccc(C(=O)NCc2ccc3c(c2)CCO3)cc1C | ? | . | 16% | . | 27% | ?
O=C(CSc1nnc(-c2ccc(O)cc2)o1)Nc1cccc(O)c1 | -1% | . | ? | . | 13% | ?
SMILES | Rab9 promoter act | SMN2 splice up | ELG1 genotoxic | Luc counter | NPC1 prom act | FLuc modulator
c1ccc(Sc2ncnc3ccccc23)cc1 | -1% | . | -13% | . | 0% | 19µM*
Nc1cc(-c2ccccc2)nn1Cc1ccccc1 | -8% | -44% | 0% | 3% | 9% | -7%
O=S(=O)(Nc1ccc(-c2nc3cccnc3s2)cc1)c1cccs1 | 27% | ? | ? | 0% | 28% | -15%
CC1CCCCN1C(=O)Cn1c(=O)n(-c2ccc(Cl)cc2)c(=O)c2c3c(sc21)CCC3 (stereo not given) | . | -3% | . | . | . | -10%
Cc1ccc(Cn2nc(C)cc2C(=O)Nc2ccccc2Cl)cc1 | 2.5µM* | . | 23µM* | . | ? | 12µM*
COc1ccccc1OC(=O)c1cc2ccccc2oc1=O | -2% | . | 7% | . | -2% | -18%
COc1ccc(OC)c(/C=C/c2ccc3cccc(O)c3n2)c1 | 6% | . | ? | . | 11% | 13µM*
Cc1ccc2c(c1)/C(=N/O)CCS2 | -3% | -13% | -1% | -3% | 0% | -1%
CCOc1ccccc1CNC(=O)Cn1nc(N2CCN(c3ccccc3)CC2)ccc1=O | . | . | . | . | . | 3%
CCc1ccc2oc(-c3cccc(NC(=O)C(C)(C)Oc4ccc(Br)cc4)c3)nc2c1 | . | 5µM* | . | . | . | 2.1µM*
CCOc1ccc(C(=O)N(Cc2cc(OC)c(OC)c(OC)c2)c2ccccn2)cc1 | . | . | . | . | . | 6%
CCc1ccc(-c2cc(C(=O)N/N=C/c3c[nH]c4ccccc34)[nH]n2)cc1 | -1% | 27% | -7% | 3% | -10% | 4.3µM*
CCN(C[C@H]1N[C@@](C)(C(=O)OC)[C@H]2C(=O)N(C)C(=O)[C@@H]12)C(=O)C1CCCCC1 | . | . | 1% | . | . | .
C/C(=N/Nc1nc(-c2ccccc2)cc(-c2ccccc2)n1)c1ccc(N)cc1 | -9% | ? | -4% | -1% | 0% | 5.4µM*
COc1ccc(Cn2c(/C=C/c3ccccc3)nc3ccccc32)cc1 | 1.3µM* | ? | ? | ? | 2.5µM* | 0.85µM*
Cc1ccc(-c2cc(C(=O)N3CCC(C)CC3)c3ccccc3n2)cc1 | 7% | . | -5% | . | 3% | 4.3µM*
N[C@@H](CO)C(=O)NNCc1ccc(O)c(O)c1O | . | -6%[20.6 µM] | . | 1%[17.1 µM] | . | .
CCc1nc(-c2ccc(-c3ccc(OC)cc3)nc2OC)no1 | ? | ? | ? | 2% | ? | 21µM*
CC1CN(C(=O)c2ccc(COc3ccccc3Cl)o2)CC(C)O1 (stereo not given) | -3% | . | -2% | . | -1% | -3%
O=S(=O)(c1cccc(-c2csc(-c3cccnc3)n2)c1)N1CCOCC1 | ? | . | -1% | . | -1% | -2%
C#CCN1C(=O)S/C(=C\c2ccc(-c3ccc(C(=O)O)cc3C)o2)C1=O | 2.5µM* | . | ? | . | 1.1µM* | 7.6µM*
O=C(Nc1nnc(-c2ccccc2Cl)o1)c1nc2ccccc2s1 | -2% | 10% | ? | 1% | -1% | -5%
O=C(Nc1ccc(F)c(Cl)c1)c1cccnc1 | 8% | . | 10% | . | 7% | 2%
O=[N+]([O-])c1ccc2nc(-c3ccccc3)cc(-c3ccccc3)c2c1 | -5% | -10% | 6% | -3% | -7% | 1%
CCc1ccc2oc(-c3cccc(NC(=O)c4cccnc4)c3)nc2c1 | ? | 16% | -2% | 5% | ? | 1.3µM*
O=C(N/N=C/c1ccccc1)c1cc(-c2ccc3c(c2)OCO3)n[nH]1 | -2% | 15% | 2% | -1% | -5% | -5%
